The source of these data is publication PMC7819943, “Rice protein-binding microarrays: a tool to detect cis-acting elements near promoter regions in rice”.

The full ranking holds about 68,000 sequences; the median of “fluorescence intensity (a.u.)” is about 9,100, and the highest 2% start at about 16,000. This excerpt belongs to a sample that is enriched for the highest values.

OsWRKY34, sequence (Q0JBA9 entry or part of it): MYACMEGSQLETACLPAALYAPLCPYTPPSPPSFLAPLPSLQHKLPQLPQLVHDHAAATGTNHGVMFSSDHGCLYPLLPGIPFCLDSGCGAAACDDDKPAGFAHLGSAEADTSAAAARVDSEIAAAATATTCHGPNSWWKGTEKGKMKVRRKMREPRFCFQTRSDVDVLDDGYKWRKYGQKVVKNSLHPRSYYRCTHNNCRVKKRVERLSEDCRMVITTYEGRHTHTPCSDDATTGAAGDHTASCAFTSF

This test addresses OsWRKY34 (Oryza sativa, UniProt Q0JBA9 1-250). The test is described as follows: protein-binding microarray (RPBM); PBS, 2% BSA, 51.3 ng/ul salmon testes DNA, 50 uM zinc acetate, 200 nM TF, 25 C, 1 h; high values mean tight binding. The settings on record: protein: recombinant; tags: N-terminal polyhistidine and DsRed monomer fusion (pET32a); label: CyDye5-dUTP incorporated in the synthesized complementary strand; 3' TTTTT single-stranded linker to array surface; dsDNA, one strand shown. In short, it runs like this:
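A custom Agilent array was converted to double-stranded form by primer extension with Cy5-dUTP and blocked with 2% BSA. Protein at 200 nM in PBS with 2% BSA, salmon testes DNA and 50 µM zinc acetate was applied for 1 h at 25 °C, followed by washing. The proteins were polyhistidine–DsRed N-terminal fusions of transcription factors, expressed in E. coli BL21-CodonPlus and Ni–NTA-purified. The binding signal is per-feature fluorescence intensity (arbitrary units) from an Axon 4000B scanner.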
“TGATTTATGAATTATGATTACTAATACTGTTTTTTGTCCTCGGAGTCACCTAGTGCAG”: the binding signal was 8780 fluorescence intensity (a.u.).

“GCGGCTTCTTCTCGGGGTGGATTTGGTGGTGGTTTTTTTTCGGAGTCACCTAGTGCAG”: the binding signal is 21500 fluorescence intensity (a.u.). Next, “GTGTAGATTGATTGGTTCTTGGTGGTGGTGGTGGTGGATCCGGAGTCACCTAGTGCAG”: 22200 fluorescence intensity (a.u.); “GTCACTCCTACTCCCGCCACCACCGGCCCAATGGCGCCCCCGGAGTCACCTAGTGCAG”: 9660 fluorescence intensity (a.u.); “GTCAAACATGTGCTAAAAAGTCAACGGTGTCAAACATTTCCGGAGTCACCTAGTGCAG”: 17400 fluorescence intensity (a.u.). “TCTTTGTTTCCCGCGTTTTGTTGGGGATTCGATTTTCGGGCGGAGTCACCTAGTGCAG”: the binding signal was 11100 fluorescence intensity (a.u.). As for “ACCTAGTACGTATACACCTCAATCCATTATAAATAGCAACCGGAGTCACCTAGTGCAG”, the binding signal is 8280 fluorescence intensity (a.u.). Next, “CTGGCCGCCATCTCCGCCAATCTCGCTGAATCGGACGCCACGGAGTCACCTAGTGCAG”: 8460 fluorescence intensity (a.u.).

Regarding “ACTCCAGCATGATCCACAACACCACTCACCTCATGATTTTCGGAGTCACCTAGTGCAG”, the binding signal was 8770 fluorescence intensity (a.u.). As for “CCTTGACCGTTCCCAGAAAGGTTGACCGTTGTCCGTCACTCGGAGTCACCTAGTGCAG”, the binding signal is 9240 fluorescence intensity (a.u.). With “GGGTTGGTTTGGTTTGGTTGCTTCTTCTCTGCTTCAACGGCGGAGTCACCTAGTGCAG” the figure was 40000 fluorescence intensity (a.u.); with “CGCAAGGGAGAATAGGGGTGTTGAGAGGAGGGGCGACAGGCGGAGTCACCTAGTGCAG”, 8240 fluorescence intensity (a.u.). In the case of “GGGATGGGGAAGGTCAGAGCCAATATGATCTGGTAACTCTCGGAGTCACCTAGTGCAG”, the binding signal is 9510 fluorescence intensity (a.u.). For “TTTGCACTGGTTTTGTAAGTTGGGGATGTATTGTATGAGGCGGAGTCACCTAGTGCAG”, the binding signal is 9560 fluorescence intensity (a.u.). With “TTCTTTCTTTTTTGGCGGGGACTACTCTTTACTTGAACCTCGGAGTCACCTAGTGCAG” the figure was 12400 fluorescence intensity (a.u.). “ACTGTTCATTGTTGATGGCCTTTTCCAAAAACTAGAAAAGCGGAGTCACCTAGTGCAG”: the binding signal is 8460 fluorescence intensity (a.u.). Consider “CTATCGATATAATCTCTAAGTGAGTTTTTTGTATTTTTTTCGGAGTCACCTAGTGCAG”, for which the binding signal is 8020 fluorescence intensity (a.u.).

“TATTTTCCGGATCGAATTGCCACGTAAGGGCCACATCAGTCGGAGTCACCTAGTGCAG”: the binding signal is 8510 fluorescence intensity (a.u.).

Consider “GGTGGTGTTGTTGGTGGTGCAGTTCTTGGAGTCACATGGTCGGAGTCACCTAGTGCAG”, for which the binding signal is 10300 fluorescence intensity (a.u.). Turning to “CTCGTGCTGCTTCCACCCCTCCCTCGTCGCCTTGCCAGTTCGGAGTCACCTAGTGCAG”, the binding signal is 9440 fluorescence intensity (a.u.). Next, “CGACTGCAGCTGATCCGGATTCAACACGGACATAGTACACCGGAGTCACCTAGTGCAG”: 8550 fluorescence intensity (a.u.); “CTCTACTTCTAATATTCCTTATTTTTTTAATTCCGAATTTCGGAGTCACCTAGTGCAG”: 8800 fluorescence intensity (a.u.). Next, “TTTCGGCCCACATTCCTATCCGTTTTTGCTCGGGTGGGCTCGGAGTCACCTAGTGCAG”: 10900 fluorescence intensity (a.u.). Turning to “CATATGTTTTGTTTTGCTTTGGGGCTTTTAGTAGTAGTTCCGGAGTCACCTAGTGCAG”, the binding signal is 9460 fluorescence intensity (a.u.). With “TGCGTGGGTCCCAACTCCGGCCGTCTTCCGCCGTTGGATCCGGAGTCACCTAGTGCAG” the figure was 8940 fluorescence intensity (a.u.). Next, “GGTTTCGTTCGCGAGGAGGAGAGATCTGGTTGGGGAGATGCGGAGTCACCTAGTGCAG”: 9660 fluorescence intensity (a.u.); “GTTGACTTTTTAGTACGTGTTTGACCATTCGTCTTATTCACGGAGTCACCTAGTGCAG”: 10100 ± 646 fluorescence intensity (a.u.); “CGCCGTTGACTTTTTCTCACATGTTTGACCATTCGTCTTACGGAGTCACCTAGTGCAG”: 42500 ± 475 fluorescence intensity (a.u.).

With “CTCTCTCTGCTCGAGCCCGAGTAGCCCTCGTCGTCATTCTCGGAGTCACCTAGTGCAG”, the binding signal is 8950 fluorescence intensity (a.u.). Take “GACCTATTTTCGCGATTTTCCCCGGTTGACCACTACTTTTCGGAGTCACCTAGTGCAG”: the binding signal is 13100 fluorescence intensity (a.u.). Next, “CGTTTGTACTGTGTGGTGGTTGGTGATTGGGTGTTGTGCCCGGAGTCACCTAGTGCAG”: 13900 fluorescence intensity (a.u.); “CGCCACCATCGCTGCGCCGCCATCGCCACCACCGCAGCCGCGGAGTCACCTAGTGCAG”: 8840 fluorescence intensity (a.u.); “CACACACACTGCACTTCGGCTCACTCTCTCCACTGTTCTTCGGAGTCACCTAGTGCAG”: 16700 fluorescence intensity (a.u.). As to “TGTCACATTTTTCGTCGTCTCCATCTTCATCTTCTTGTCGCGGAGTCACCTAGTGCAG”, the binding signal was 11200 fluorescence intensity (a.u.).

As to “GTATCAGTGTATAAGTTTGAGCACCATTTTTCCATGATCTCGGAGTCACCTAGTGCAG”, the binding signal was 9200 fluorescence intensity (a.u.).

As to “CTCTCGCTCTTTTATTTTTTTTCCTTGTTTCCTTTCGTGTCGGAGTCACCTAGTGCAG”, the binding signal is 12100 fluorescence intensity (a.u.).

Turning to “CGTGGTGGTGGTAGGGGAGGGGATGGATGATATGGCGTGACGGAGTCACCTAGTGCAG”, the binding signal is 22400 fluorescence intensity (a.u.).

For the sequence “GATGTGTTGGCTGTCTTTGTTTTTTTTTTCCTGGTTTACCCGGAGTCACCTAGTGCAG”, the binding signal was 14000 fluorescence intensity (a.u.).

In the case of “GTGGTGGGTGGTGGCCGCGCTGCTGCGCGGTGGGTCGCATCGGAGTCACCTAGTGCAG”, the binding signal is 11400 fluorescence intensity (a.u.). Take “GTGGGAGAGGCCGGCCGAGGGGAGGAGAGGGGAGGGGTGCCGGAGTCACCTAGTGCAG”: the binding signal was 10700 fluorescence intensity (a.u.). Next, “TCATTTTGACTTTTTTTAGTCAAACTCTTTTAATTTTAATCGGAGTCACCTAGTGCAG”: 19600 fluorescence intensity (a.u.).

As for “AGTAAAGTCCATCACCGGTCCCTAAACTTGTACCGCTATGCGGAGTCACCTAGTGCAG”, the binding signal is 8810 fluorescence intensity (a.u.).

In the case of “TCCAGCTGCTTGCTTCTCTCTCTCTCTTCTCTTGAGCATCCGGAGTCACCTAGTGCAG”, the binding signal was 9650 fluorescence intensity (a.u.). Turning to “CACCGGTTCTTCGCCTTCGTCACCGTCGCCGGCGGCGCCACGGAGTCACCTAGTGCAG”, the binding signal was 8450 fluorescence intensity (a.u.). Next, “CTATTTTATAAAATCTTTGTTTATGCATACCAGCTAAATTCGGAGTCACCTAGTGCAG”: 8800 fluorescence intensity (a.u.); “AGTAATTTATGTTTGACTATTTTTTTAAAAATTTTTTATGCGGAGTCACCTAGTGCAG”: 10800 fluorescence intensity (a.u.). With “TTTCTTTTGCATTTTCCCTGTTCCATATCGTTTTTTTCTCCGGAGTCACCTAGTGCAG” the figure was 8560 fluorescence intensity (a.u.); with “GATTCTAGTCAAATTTCTTTTAATTTTGACTACGTTTATACGGAGTCACCTAGTGCAG”, 11200 fluorescence intensity (a.u.). Next, “GTATGTGGGTGGTGGTATTTTTTTTATCCTGGTTACGACCCGGAGTCACCTAGTGCAG”: 19700 fluorescence intensity (a.u.); “GCTTTTCTTTGTCCATCCATCTATCTTTTTCTCCATCTTTCGGAGTCACCTAGTGCAG”: 8440 fluorescence intensity (a.u.). In the case of “GGTCTTGCTAGTTGGCCATGTGAGAGTGAGACCGGGTCTCCGGAGTCACCTAGTGCAG”, the binding signal is 50700 fluorescence intensity (a.u.). With “TCGAAATGTTTGACACCGTTGACTTTTTAGCATATGTTTGCGGAGTCACCTAGTGCAG” the figure was 33700 fluorescence intensity (a.u.); with “CGTTGATTTGGTTTGGGTTAGTTATGGGTTTGATTTTTTTCGGAGTCACCTAGTGCAG”, 20600 fluorescence intensity (a.u.); with “GAGTGTAACGGGTGGGGTGGTTTGGAAGGTGATGAGGTATCGGAGTCACCTAGTGCAG”, 11300 fluorescence intensity (a.u.).
